# Paper PMC7862700, “An all-to-all approach to the identification of sequence-specific readers for epigenetic DNA modifications on cytosine”
# Key:
# Experiment in all cases: DAPPL (digital affinity profiling via proximity ligation, sequencing); 10 mM Tris-HCl pH 7.5, 50 mM NaCl, 1 mM DTT, 4% glycerol, room temperature, 30 min; GST-TFs on glutathione beads, 16-mer random dsDNA library, 0.1% formaldehyde crosslink after washing; high values mean tight binding
# Details in all cases: protein: recombinant; tags: N-terminal GST; dsDNA, one strand shown
# [1] = biological target: T1, ERF (Homo sapiens, UniProt P50548 1-548)
# T1 sequence: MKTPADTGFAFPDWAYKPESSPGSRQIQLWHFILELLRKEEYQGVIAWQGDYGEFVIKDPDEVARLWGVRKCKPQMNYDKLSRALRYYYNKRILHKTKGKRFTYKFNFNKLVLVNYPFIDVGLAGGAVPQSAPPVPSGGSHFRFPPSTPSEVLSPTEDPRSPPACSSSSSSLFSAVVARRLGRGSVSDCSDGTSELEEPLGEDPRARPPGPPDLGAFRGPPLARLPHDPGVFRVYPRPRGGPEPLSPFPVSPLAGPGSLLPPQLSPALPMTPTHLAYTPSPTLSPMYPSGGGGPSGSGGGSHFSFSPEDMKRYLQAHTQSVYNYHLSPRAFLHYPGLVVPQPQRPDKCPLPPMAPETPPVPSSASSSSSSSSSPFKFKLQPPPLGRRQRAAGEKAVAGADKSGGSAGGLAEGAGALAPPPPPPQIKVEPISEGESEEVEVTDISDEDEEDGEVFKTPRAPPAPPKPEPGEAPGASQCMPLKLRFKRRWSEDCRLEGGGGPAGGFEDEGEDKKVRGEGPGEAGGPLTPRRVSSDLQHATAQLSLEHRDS
# Summary of the method: (§1)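 Binding signal is each hexamer's read frequency for a factor divided by its frequency in the tag-only sample. The factors were GST-fused human transcription factors from yeast, captured on glutathione beads, DNA-barcoded and pooled with that sample. Pools were incubated with 200 nmole of a random double-stranded 16-mer DNA library in Tris/NaCl/DTT/glycerol buffer at room temperature for 30 min, then washed, crosslinked with 0.1% formaldehyde, proximity-ligated with BsaI/T4 ligase (1 h, 37 °C), PCR-amplified and sequenced on an Illumina NextSeq500.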
# [2] = biological target: T2, ETV3L (Homo sapiens, UniProt Q6ZN32 1-361)
# T2 sequence: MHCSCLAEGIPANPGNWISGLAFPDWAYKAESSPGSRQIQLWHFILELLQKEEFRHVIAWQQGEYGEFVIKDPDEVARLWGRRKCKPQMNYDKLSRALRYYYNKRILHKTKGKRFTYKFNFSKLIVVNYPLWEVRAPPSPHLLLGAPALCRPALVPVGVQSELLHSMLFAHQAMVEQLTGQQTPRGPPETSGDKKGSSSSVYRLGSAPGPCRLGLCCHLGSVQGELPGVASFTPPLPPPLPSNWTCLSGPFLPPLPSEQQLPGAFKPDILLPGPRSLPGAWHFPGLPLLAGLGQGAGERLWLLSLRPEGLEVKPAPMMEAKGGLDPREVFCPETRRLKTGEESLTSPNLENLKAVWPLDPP
# Summary of the method: as §1
# [3] = biological target: T3, ETS2 (Homo sapiens, UniProt P15036 1-469)
# T3 sequence: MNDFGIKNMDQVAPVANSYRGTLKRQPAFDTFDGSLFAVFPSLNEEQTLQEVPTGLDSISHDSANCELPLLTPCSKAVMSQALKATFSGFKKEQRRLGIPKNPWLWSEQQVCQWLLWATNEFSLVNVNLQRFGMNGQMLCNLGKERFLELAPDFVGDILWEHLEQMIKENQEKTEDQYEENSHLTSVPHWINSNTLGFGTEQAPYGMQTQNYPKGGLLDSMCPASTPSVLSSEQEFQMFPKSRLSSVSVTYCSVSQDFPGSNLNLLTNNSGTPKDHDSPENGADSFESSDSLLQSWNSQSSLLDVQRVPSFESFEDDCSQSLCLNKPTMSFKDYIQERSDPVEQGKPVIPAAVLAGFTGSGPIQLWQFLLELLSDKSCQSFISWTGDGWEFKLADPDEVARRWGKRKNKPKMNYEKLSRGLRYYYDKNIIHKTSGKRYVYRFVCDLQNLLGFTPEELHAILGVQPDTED
# Summary of the method: as §1
# [4] = biological target: T4, SPDEF (Homo sapiens, UniProt O95238 1-335)
# T4 sequence: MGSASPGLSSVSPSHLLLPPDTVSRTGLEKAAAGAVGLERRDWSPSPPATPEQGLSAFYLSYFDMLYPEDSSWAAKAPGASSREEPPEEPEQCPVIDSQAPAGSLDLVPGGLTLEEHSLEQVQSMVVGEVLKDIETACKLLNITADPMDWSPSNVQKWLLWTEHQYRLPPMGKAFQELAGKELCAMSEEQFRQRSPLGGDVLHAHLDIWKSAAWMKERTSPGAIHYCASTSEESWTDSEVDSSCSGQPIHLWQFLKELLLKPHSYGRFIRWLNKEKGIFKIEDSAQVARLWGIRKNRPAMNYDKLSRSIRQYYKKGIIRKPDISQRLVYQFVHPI
# Summary of the method: as §1
# [5] = biological target: T5, ETV7 (Homo sapiens, UniProt Q9Y603 1-341)
# T5 sequence: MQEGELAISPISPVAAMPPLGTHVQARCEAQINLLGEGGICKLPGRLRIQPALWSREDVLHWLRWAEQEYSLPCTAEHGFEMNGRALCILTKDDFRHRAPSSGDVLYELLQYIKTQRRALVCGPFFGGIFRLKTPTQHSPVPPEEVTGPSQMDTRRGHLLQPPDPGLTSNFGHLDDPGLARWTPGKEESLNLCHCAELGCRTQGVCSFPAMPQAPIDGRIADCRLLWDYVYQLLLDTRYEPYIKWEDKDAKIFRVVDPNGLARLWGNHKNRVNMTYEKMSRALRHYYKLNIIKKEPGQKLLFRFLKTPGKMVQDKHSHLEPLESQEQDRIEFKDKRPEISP
# Summary of the method: as §1
# [6] = biological target: T6, ELF5 (Homo sapiens, UniProt Q9UKW6-2 1-255)
# T6 sequence: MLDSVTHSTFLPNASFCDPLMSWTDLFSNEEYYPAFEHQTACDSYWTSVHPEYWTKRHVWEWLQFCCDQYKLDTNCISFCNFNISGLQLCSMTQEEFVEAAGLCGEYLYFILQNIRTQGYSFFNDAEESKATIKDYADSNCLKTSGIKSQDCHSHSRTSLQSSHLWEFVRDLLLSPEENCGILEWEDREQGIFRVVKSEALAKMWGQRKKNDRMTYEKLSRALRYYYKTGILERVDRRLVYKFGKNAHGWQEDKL
# Summary of the method: as §1
# [7] = biological target: T7, ETV3 (Homo sapiens, UniProt P41162-2 1-143)
# T7 sequence: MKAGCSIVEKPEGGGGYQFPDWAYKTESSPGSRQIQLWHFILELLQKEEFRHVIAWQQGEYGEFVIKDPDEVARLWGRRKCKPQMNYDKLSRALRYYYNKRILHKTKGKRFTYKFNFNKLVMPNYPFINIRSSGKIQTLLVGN
# Summary of the method: as §1
# [8] = biological target: ETV6 (Homo sapiens, UniProt P41212 1-452)
# Summary of the method: as §1
# ETV6, sequence (P41212 whole entry): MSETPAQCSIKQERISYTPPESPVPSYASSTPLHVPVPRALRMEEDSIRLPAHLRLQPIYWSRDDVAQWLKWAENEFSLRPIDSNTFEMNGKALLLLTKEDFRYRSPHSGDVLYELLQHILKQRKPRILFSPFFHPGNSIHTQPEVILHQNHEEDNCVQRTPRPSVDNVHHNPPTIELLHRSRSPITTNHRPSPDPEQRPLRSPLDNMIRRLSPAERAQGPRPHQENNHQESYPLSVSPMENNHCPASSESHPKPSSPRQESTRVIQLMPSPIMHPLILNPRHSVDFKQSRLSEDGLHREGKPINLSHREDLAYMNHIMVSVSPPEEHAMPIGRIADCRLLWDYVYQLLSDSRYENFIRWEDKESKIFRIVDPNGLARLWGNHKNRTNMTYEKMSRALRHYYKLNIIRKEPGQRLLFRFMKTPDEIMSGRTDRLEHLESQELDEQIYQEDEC
Sequence,binding signal [1],binding signal [2],binding signal [3],binding signal [4],binding signal [5],binding signal [6],binding signal [7],binding signal [8]
TGTCCG,"1.31 fold enrichment (6-mer frequency, TF over GST control)","1.4 fold enrichment (6-mer frequency, TF over GST control)","1.52 fold enrichment (6-mer frequency, TF over GST control)","1.8 fold enrichment (6-mer frequency, TF over GST control)","1.51 fold enrichment (6-mer frequency, TF over GST control)","1.62 fold enrichment (6-mer frequency, TF over GST control)","1.6 fold enrichment (6-mer frequency, TF over GST control)","1.55 fold enrichment (6-mer frequency, TF over GST control)"
CTGGAC,"1.03 fold enrichment (6-mer frequency, TF over GST control)","1.22 fold enrichment (6-mer frequency, TF over GST control)","1.07 fold enrichment (6-mer frequency, TF over GST control)","1.12 fold enrichment (6-mer frequency, TF over GST control)","1.09 fold enrichment (6-mer frequency, TF over GST control)","1.16 fold enrichment (6-mer frequency, TF over GST control)","1.06 fold enrichment (6-mer frequency, TF over GST control)","1.09 fold enrichment (6-mer frequency, TF over GST control)"
CAATGC,"1.08 fold enrichment (6-mer frequency, TF over GST control)","1.15 fold enrichment (6-mer frequency, TF over GST control)","1.15 fold enrichment (6-mer frequency, TF over GST control)","1.2 fold enrichment (6-mer frequency, TF over GST control)","1.24 fold enrichment (6-mer frequency, TF over GST control)","1.13 fold enrichment (6-mer frequency, TF over GST control)","1.2 fold enrichment (6-mer frequency, TF over GST control)","1.24 fold enrichment (6-mer frequency, TF over GST control)"
CGTTCC,"1.4 fold enrichment (6-mer frequency, TF over GST control)","1.43 fold enrichment (6-mer frequency, TF over GST control)","1.48 fold enrichment (6-mer frequency, TF over GST control)","1.5 fold enrichment (6-mer frequency, TF over GST control)","1.3 fold enrichment (6-mer frequency, TF over GST control)","1.65 fold enrichment (6-mer frequency, TF over GST control)","1.41 fold enrichment (6-mer frequency, TF over GST control)","1.42 fold enrichment (6-mer frequency, TF over GST control)"
ACCACT,"1.22 fold enrichment (6-mer frequency, TF over GST control)","1.36 fold enrichment (6-mer frequency, TF over GST control)","1.29 fold enrichment (6-mer frequency, TF over GST control)","1.25 fold enrichment (6-mer frequency, TF over GST control)","1.24 fold enrichment (6-mer frequency, TF over GST control)","1.25 fold enrichment (6-mer frequency, TF over GST control)","1.24 fold enrichment (6-mer frequency, TF over GST control)","1.28 fold enrichment (6-mer frequency, TF over GST control)"
CACAAA,"1.18 fold enrichment (6-mer frequency, TF over GST control)","1.16 fold enrichment (6-mer frequency, TF over GST control)","1.16 fold enrichment (6-mer frequency, TF over GST control)","1.12 fold enrichment (6-mer frequency, TF over GST control)","1.01 fold enrichment (6-mer frequency, TF over GST control)","1.1 fold enrichment (6-mer frequency, TF over GST control)","1.09 fold enrichment (6-mer frequency, TF over GST control)","1.08 fold enrichment (6-mer frequency, TF over GST control)"
TGGTGT,"1.19 fold enrichment (6-mer frequency, TF over GST control)","1.25 fold enrichment (6-mer frequency, TF over GST control)","1.32 fold enrichment (6-mer frequency, TF over GST control)","1.23 fold enrichment (6-mer frequency, TF over GST control)","1.08 fold enrichment (6-mer frequency, TF over GST control)","1.14 fold enrichment (6-mer frequency, TF over GST control)","1.25 fold enrichment (6-mer frequency, TF over GST control)","1.31 fold enrichment (6-mer frequency, TF over GST control)"
AATCAG,"1.05 fold enrichment (6-mer frequency, TF over GST control)","1.15 fold enrichment (6-mer frequency, TF over GST control)","1.08 fold enrichment (6-mer frequency, TF over GST control)","1.01 fold enrichment (6-mer frequency, TF over GST control)","1.12 fold enrichment (6-mer frequency, TF over GST control)","1.04 fold enrichment (6-mer frequency, TF over GST control)","1.07 fold enrichment (6-mer frequency, TF over GST control)","1.14 fold enrichment (6-mer frequency, TF over GST control)"
ATTGGG,"1.31 fold enrichment (6-mer frequency, TF over GST control)","1.15 fold enrichment (6-mer frequency, TF over GST control)","1.12 fold enrichment (6-mer frequency, TF over GST control)","1.19 fold enrichment (6-mer frequency, TF over GST control)","1.11 fold enrichment (6-mer frequency, TF over GST control)","1.11 fold enrichment (6-mer frequency, TF over GST control)","1.15 fold enrichment (6-mer frequency, TF over GST control)","1.16 fold enrichment (6-mer frequency, TF over GST control)"
ATGGAC,"1.13 fold enrichment (6-mer frequency, TF over GST control)","1.21 fold enrichment (6-mer frequency, TF over GST control)","1.24 fold enrichment (6-mer frequency, TF over GST control)","1.17 fold enrichment (6-mer frequency, TF over GST control)","1.02 fold enrichment (6-mer frequency, TF over GST control)","1.13 fold enrichment (6-mer frequency, TF over GST control)","1.2 fold enrichment (6-mer frequency, TF over GST control)","1.2 fold enrichment (6-mer frequency, TF over GST control)"
TGCCCG,"1.13 fold enrichment (6-mer frequency, TF over GST control)","1.16 fold enrichment (6-mer frequency, TF over GST control)","1.26 fold enrichment (6-mer frequency, TF over GST control)","1.28 fold enrichment (6-mer frequency, TF over GST control)","1.34 fold enrichment (6-mer frequency, TF over GST control)","1.19 fold enrichment (6-mer frequency, TF over GST control)","1.24 fold enrichment (6-mer frequency, TF over GST control)","1.19 fold enrichment (6-mer frequency, TF over GST control)"
TAACTC,"1.29 fold enrichment (6-mer frequency, TF over GST control)","1.12 fold enrichment (6-mer frequency, TF over GST control)","1.25 fold enrichment (6-mer frequency, TF over GST control)","1.23 fold enrichment (6-mer frequency, TF over GST control)","1.22 fold enrichment (6-mer frequency, TF over GST control)","1.16 fold enrichment (6-mer frequency, TF over GST control)","1.25 fold enrichment (6-mer frequency, TF over GST control)","1.3 fold enrichment (6-mer frequency, TF over GST control)"
